Where “and” joins values, the source holds several entries; their conditions need not be identical. Identical values can stand only once. Results filed as inconclusive are left out. Some compounds were tested as several samples or in several runs, with calls that do not always agree. Calls of active or inactive are those of the source. Unless noted, calls follow the shape of the full dose curve.
Experiments:
[1] = qHTS assay to identify small molecule agonists of the vitamin D receptor (VDR) signaling pathway - cell viability counter screen (AID 743224; active = well fitted curve in the direction sought with a large enough effect in the repeat runs; an effect the other way counts as inactive or inconclusive; also: nearly all actives have a fitted effect of over 50% in size; also: potency is read from the fitted curve at half-maximal effect)
How it was run: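 In parallel with the bla FRET readout, cytotoxicity toward VDR-bla cells after 16 h compound exposure was assessed by CellTiter-Glo, with luminescence recorded after a 30 min room-temperature incubation.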

[2] = qHTS assay to identify small molecule antagonists of the vitamin D receptor (VDR) signaling pathway - cell viability counter screen (AID 743225; active = well fitted curve in the direction sought with a large enough effect in the repeat runs; an effect the other way counts as inactive or inconclusive; also: % is scaled to controls: 0 for no effect and ±100 for the full control effect; nearly all actives have a fitted effect of over 50% in size)
How it was run: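 VDR-bla HEK 293T cells, 4 h pre-incubation at 37C, then compound plus 1-alpha,25-dihydroxyvitamin D3 (3 nM final) for 16 h. After the beta-lactamase FRET read, CellTiter-Glo was added to the same wells; luminescence after 30 min at room temperature.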

[3] = qHTS assay to identify small molecule agonists of the NFkB signaling pathway (AID 1159509; active = well fitted curve in the direction sought with a large enough effect in the signal ratio in the repeat runs, not every such curve was filed as active; the % refers to the signal ratio; also: series mostly up to about 61 µM; % is scaled to controls: 0 for no effect and ±100 for the full control effect)
How it was run: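 Pathway activation was measured in ME-180 cells stably expressing beta-lactamase under NF-kB response element control. Substrate cleavage was read as the 460/530 nm emission shift after 5 hr compound incubation.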

[4] = qHTS assay to identify small molecule agonists of the NFkB signaling pathway - cell viability counter screen (AID 1159515); also: series mostly up to about 61 µM; % is scaled to controls: 0 for no effect and ±100 for the full control effect; nearly all actives have a fitted effect of over 55% in size
How it was run: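 Plate 2,000 NFkB-bla ME-180 cells/well; incubate overnight. Add compounds, 5 hr at 37 C. Add FRET substrate, 1.5 hr RT. Add CellTiter-Glo, 30 min RT; read luminescence.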

[5] = qHTS assay to identify small molecule agonists of the endoplasmic reticulum stress response signaling pathway (AID 1159516; active = well fitted activation curve with a large enough effect in the signal ratio in the repeat runs, not every such curve was filed as active; the % refers to the signal ratio; also: % is scaled to controls: 0 for no effect and ±100 for the full control effect)
How it was run: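 Beta-lactamase expression from the ER stress response element in HeLa reporter cells is quantified with the LiveBLAzer B/G FRET substrate, read at 405 nm excitation after 2 hr at room temperature, following 5 hr compound treatment at 37 C.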

[6] = qHTS assay to identify small molecule agonists of the endoplasmic reticulum stress response signaling pathway - cell viability counter screen (AID 1159517); also: series mostly up to about 61 µM; % is scaled to controls: 0 for no effect and ±100 for the full control effect; nearly all actives have a fitted effect of over 50% in size
How it was run: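 Cpd-treated ESRE-bla HeLa (5 hr, 37 C) → LiveBLAzer 2 hr RT → CellTiter-Glo 30 min RT → luminescence.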

[7] = qHTS assay to identify small molecule antagonists of the retinoid-related orphan receptor gamma (ROR-gamma) signaling pathway - cell viability counter screen (AID 1159520; active = well fitted curve in the direction sought with a large enough effect in the repeat runs; an effect the other way counts as inactive or inconclusive; also: % is scaled to controls: 0 for no effect and ±100 for the full control effect; nearly all actives have a fitted effect of over 50% in size)
How it was run: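 Tet-on ROR gamma CHO cells (1,000/well) were plated 4 hr, given compounds in DMSO for 2 hr at 37 C, then induced with 1 uM final doxycycline for 16 hr. Viability was read as ATP by CellTiter-Glo luminescence after 30 min.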

[8] = molecular target: Nuclear receptor ROR-gamma (Homo sapiens) (UniProt P51449); assay: qHTS assay to identify small molecule antagonists of the retinoid-related orphan receptor gamma (ROR-gamma) signaling pathway (AID 1159521; active = well fitted curve in the direction sought with a large enough effect in the repeat runs; an effect the other way counts as inactive or inconclusive; also: nearly all actives have a fitted effect of over 50% in size; also: potency is read from the fitted curve at half-maximal effect;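 as to activity change, negative = inhibition: CHO cells with doxycycline inducible ROR-gamma driving an RORE luciferase reporter; top concentration of the series differs between compounds; % is scaled to controls: 0 for no effect and ±100 for the full control effect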)
How it was run: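 Tet-on RORγ CHO cells carrying a ROR response element–luciferase reporter were pretreated with compounds for 2 h, then induced with 1 uM (final) doxycycline hyclate for 16 h at 37 C. Antagonism was read as decreased ONE-Glo luminescence.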

[9] = qHTS assay to identify small molecule agonists of the AP-1 signaling pathway - cell viability counter screen (AID 1159525); also: nearly all actives have a fitted effect of over 55% in size; also: potency is read from the fitted curve at half-maximal effect
How it was run: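 Each titration point was normalised to DMSO and tetra n-octyl ammonium bromide controls. The read was Cell Titer Glo luminescence after 30 min at RT, following 5 h compound exposure of ME-180 AP-1-bla cells at 37 °C.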

[10] = qHTS assay to identify small molecule agonists of the AP-1 signaling pathway (AID 1159526); also: % is scaled to controls: 0 for no effect and ±100 for the full control effect

COc1ccc2cc([C@H](C)C(=O)O)ccc2c1
inactive: Potency [1] | outcome [2] | outcome [3] | outcome [4] | outcome [5] | outcome [6] | Potency [7] | Potency [8] | Potency [9] | outcome [10]

ON=C1CCCCC1
inactive and 38.9 µM (active): Potency [1]
inactive: outcome [2] | outcome [3] | outcome [4] | outcome [5] | outcome [6] | Potency [7] | Potency [8] | Potency [9] | outcome [10]

c1c[nH]cn1
inactive: Potency [1] | outcome [2] | outcome [3] | outcome [4] | outcome [5] | outcome [6] | Potency [7] | Potency [9] | outcome [10]

CC(=O)OCC(=O)[C@@]12N=C(C)O[C@@H]1C[C@H]1[C@@H]3CCC4=CC(=O)C=C[C@]4(C)[C@H]3[C@@H](O)C[C@@]12C
inactive: Potency [1] | outcome [2] | outcome [3] | outcome [4] | outcome [5] | outcome [6] | Potency [7] | Potency [8] | Potency [9] | outcome [10]

O=C(O)CCCCCCCCCCC(=O)O
inactive: Potency [1] | outcome [2] | outcome [3] | outcome [4] | outcome [5] | outcome [6] | Potency [7] | Potency [8] | Potency [9] | outcome [10]

CN(C)CCOCCN(C)C
inactive: Potency [1] | outcome [2] | outcome [3] | outcome [4] | outcome [5] | outcome [6] | Potency [7] | Potency [8] | Potency [9] | outcome [10]

O=C(O)c1ccccc1C(c1ccc(O)cc1)c1ccc(O)cc1
inactive: outcome [2] | outcome [3] | outcome [4] | outcome [5] | outcome [6] | Potency [7] | Potency [8] | Potency [9] | outcome [10]

CC(=O)CC(=O)Nc1ccccc1
inactive: Potency [1] | outcome [2] | outcome [3] | outcome [4] | outcome [5] | outcome [6] | Potency [7] | Potency [9] | outcome [10]

CCN(CC)CCCC(C)Nc1ccnc2cc(Cl)ccc12 (stereo not drawn)
inactive: outcome [2] | outcome [3] | outcome [4] | outcome [5] | outcome [6] | activity, negative = cytotoxicity [7] -1.33% [at 8.39 µM] and 0.877% [at 19 µM] | activity change, negative = inhibition [8] 0.0918% [at 8.39 µM] and -4.56% [at 19 µM] | viability change, negative = cytotoxic [9] 0.716% [at 6.97 µM] and 1.22% [at 15.8 µM] | activation [10] 0.84% [at 6.97 µM] and -1.42% [at 15.8 µM]

CCCCOC(=O)COc1ccc(Cl)cc1Cl
inactive: Potency [1] | outcome [2] | outcome [3] | outcome [4] | outcome [5] | outcome [6] | Potency [7] | Potency [9] | outcome [10]
19.5 µM (active) and inactive: Potency [8]

O=C(O)c1cc(C(=O)O)cc(S(=O)(=O)O)c1
inactive: Potency [1] | outcome [2] | outcome [3] | outcome [4] | outcome [5] | outcome [6] | Potency [7] | Potency [8] | Potency [9] | outcome [10]

COS(C)(=O)=O
inactive: Potency [1] | outcome [2] | outcome [3] | outcome [4] | outcome [5] | outcome [6] | Potency [7] | Potency [9] | outcome [10]

OC[C@H]1O[C@@](CO)(O[C@H]2O[C@H](CO)[C@@H](O)[C@H](O)[C@H]2O)[C@@H](O)[C@@H]1O
inactive: Potency [1] | outcome [2] | outcome [3] | outcome [4] | outcome [5] | outcome [6] | Potency [7] | Potency [8] | Potency [9] | outcome [10]

O=S1(=O)CC=CC1
inactive: outcome [2] | outcome [3] | outcome [4] | outcome [5] | outcome [6] | Potency [7] | Potency [8] | Potency [9] | outcome [10]

C=C(C)C(=O)Nc1ccc(Cl)c(Cl)c1
inactive: outcome [2] | outcome [3] | outcome [4] | outcome [5] | outcome [6] | Potency [7] | Potency [8] | Potency [9] | outcome [10]

CCc1cccc(C)c1N
inactive: outcome [2] | outcome [3] | outcome [4] | outcome [5] | outcome [6] | Potency [7] | Potency [8] | Potency [9] | outcome [10]

Oc1cccc2ccccc12
inactive: Potency [1] | outcome [2] | outcome [3] | outcome [4] | outcome [5] | outcome [6] | Potency [7] | Potency [8] | Potency [9] | outcome [10]

CC1CCC2CC1C2(C)C (stereo not drawn)
inactive: outcome [2] | outcome [3] | outcome [4] | outcome [5] | outcome [6] | Potency [7] | Potency [8] | Potency [9] | outcome [10]

O=C(O)c1cc(O)c(O)c(O)c1
inactive: outcome [2] | outcome [3] | outcome [4] | outcome [5] | outcome [6] | Potency [7] | Potency [8] | Potency [9] | outcome [10]

Cc1cccc(O)c1
inactive: Potency [1] | outcome [2] | outcome [3] | outcome [4] | outcome [5] | outcome [6] | Potency [7] | Potency [8] | Potency [9] | outcome [10]

CCCSc1ccc2nc(NC(=O)OC)[nH]c2c1
inactive: outcome [2] | outcome [3] | outcome [4] | outcome [5] | outcome [6] | Potency [7] | Potency [8] | Potency [9] | outcome [10]

CC(C)CC(=O)CC(C)C
inactive: Potency [1] | outcome [2] | outcome [3] | outcome [4] | outcome [5] | outcome [6] | Potency [7] | Potency [8] | Potency [9] | outcome [10]

c1ccc2c(c1)ccc1ccccc12
inactive: Potency [1] | outcome [2] | outcome [3] | outcome [4] | outcome [5] | outcome [6] | Potency [7] | Potency [9] | outcome [10]

C=C(C)C(=O)O[C@H]1C[C@@H]2CC[C@@]1(C)C2(C)C
inactive: Potency [1] | outcome [2] | outcome [3] | outcome [4] | outcome [5] | outcome [6] | Potency [7] | outcome [10]
963 nM (active) and inactive: Potency [8]
4.87 µM (active) and inactive: Potency [9]

Nc1ccccc1[N+](=O)[O-]
inactive: Potency [1] | outcome [2] | outcome [3] | outcome [4] | outcome [5] | outcome [6] | Potency [7] | Potency [8] | Potency [9] | outcome [10]

— PubChem BioAssay (Tox21)
